# From PubChem BioAssay (NCI)
# This is part of a sample that, as a whole, favours compounds with a hit. Of some 79,000 tested, about 15% had one in any assay. Values without a mark were called inactive. The source made the active and inactive calls. No stated cut-off is given here; in the data, active means growth inhibition above about 70%; inactive means the rest.
# Experiments:
# [1] = NCI Yeast Anticancer Drug Screen. Data for the rad52 strain (AID 147);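 further: 0% = growth of vehicle-treated control cultures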; details: S. cerevisiae rad52 mutant growth inhibition, active compounds read high
# Summary of the method: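 Here a repair-compromised yeast strain receives each compound; its growth is then quantified and normalised to vehicle-only controls.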
# [2] = NCI Yeast Anticancer Drug Screen. Data for the wt1 strain (AID 149);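 further: 0% = growth of vehicle-treated wt1 cultures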; details: S. cerevisiae wt1 strain (SPY 50644) growth inhibition, active compounds read high
# Summary of the method: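 Yeast wt1 strain exposed to compounds; growth inhibition measured relative to vehicle-treated controls.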
# [3] = NCI Yeast Anticancer Drug Screen. Data for the rad50EPP+ strain (AID 151);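 further: 0% = growth of vehicle-treated control cultures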; details: S. cerevisiae rad50 mutant strain, active compounds read high
# Summary of the method: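 Read-out is yeast growth inhibition relative to vehicle; cells used were the rad50EPP+ strain.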
# [4] = NCI Yeast Anticancer Drug Screen. Data for the mgt1 strain (AID 153); details: S. cerevisiae mgt1 mutant growth inhibition, active compounds read high
# Summary of the method: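 Measured: inhibition of mgt1 yeast growth by compound, normalized to vehicle-treated cultures.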
# [5] = NCI Yeast Anticancer Drug Screen. Data for the rad50 strain (AID 155);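 further: 0% = growth of vehicle-only cultures of the same strain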; details: S. cerevisiae rad50 strain growth inhibition, active compounds read high
# Summary of the method: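 Yeast carrying a defined DNA repair defect were exposed to test compounds, and growth was compared with vehicle-treated controls to give percent inhibition.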
# [6] = NCI Yeast Anticancer Drug Screen. Data for the mec2-1 strain (AID 157); details: S. cerevisiae mec2-1 strain, active compounds read high
# Summary of the method: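 Using mec2-1 yeast: add compound, measure growth, express inhibition versus vehicle-treated cultures.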
# [7] = NCI Yeast Anticancer Drug Screen. Data for the rad14 strain (AID 159);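 further: 0% = growth of vehicle-treated control cultures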; details: S. cerevisiae rad14 strain growth inhibition, active compounds read high
# Summary of the method: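 Yeast cells carrying a defined DNA-repair defect were exposed to compounds, and growth inhibition was calculated relative to vehicle-treated control cultures.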
# [8] = NCI Yeast Anticancer Drug Screen. Data for the sgs1 mgt1 strain (AID 161);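 further: 0% = growth of cultures given vehicle only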; details: S. cerevisiae sgs1 mgt1 strain, active compounds read high
# Summary of the method: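 Growth of a repair-deficient yeast mutant was monitored after compound treatment and expressed as inhibition relative to vehicle-treated cultures.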
# [9] = NCI Yeast Anticancer Drug Screen. Data for the CLN2oe strain (AID 163);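 further: 0% = growth of vehicle-only control cultures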; details: S. cerevisiae CLN2oe strain, active compounds read high
# Summary of the method: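 Whole-cell yeast growth assay. A strain engineered for altered cell-cycle control received compound, and inhibition relative to vehicle-treated cultures was recorded.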
# [10] = NCI Yeast Anticancer Drug Screen. Data for the cln2 rad14 strain (AID 165);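 further: 0% = growth equal to vehicle treated cultures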; details: S. cerevisiae cln2 rad14 strain, active compounds read high
# Summary of the method: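 Yeast strain cln2 rad14, bearing defects in cell cycle control and DNA repair, serves as the test system; values reflect growth inhibition compared with vehicle.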
# [11] = NCI Yeast Anticancer Drug Screen. Data for the bub3 strain (AID 167); details: S. cerevisiae bub3 mutant strain, active compounds read high
# Summary of the method: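 Compounds were applied to a genetically altered yeast strain carrying a cell-cycle control defect. Growth inhibition was scored against vehicle-treated controls.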
# [12] = NCI Yeast Anticancer Drug Screen. Data for the wt2 strain (AID 169);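 further: 0% = growth of vehicle-treated yeast cultures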; details: S. cerevisiae wt2 strain growth inhibition, active compounds read high
# Summary of the method: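 Treated yeast vs. vehicle-treated yeast: growth inhibition determined.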
# [13] = NCI Yeast Anticancer Drug Screen. Data for the mlh1 strain (AID 171);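 further: 0% = growth of vehicle-treated control cultures of the same strain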; details: S. cerevisiae mlh1 strain growth inhibition, active compounds read high
# Summary of the method: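 A yeast strain with a defined genetic lesion serves as the test organism. Cultures receive compound or vehicle, and growth is measured.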
# [14] = NCI Yeast Anticancer Drug Screen. Data for the sgs1 strain (AID 173);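 further: 0% = growth of vehicle-only control cultures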; details: S. cerevisiae sgs1 mutant, active compounds read high
# Summary of the method: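 A genetically defined yeast mutant is incubated with the test compound, and its growth is compared to that of the same strain given vehicle.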
# [15] = NCI Yeast Anticancer Drug Screen. Data for the mlh1 rad18 strain (AID 175); details: S. cerevisiae mlh1 rad18 strain growth inhibition, active compounds read high
# Summary of the method: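 Steps: expose repair-defective yeast to compound; measure growth; express inhibition against vehicle-treated controls.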
# [16] = NCI Yeast Anticancer Drug Screen. Data for the rad18 strain (AID 177); details: S. cerevisiae rad18 mutant growth inhibition, active compounds read high
# Summary of the method: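 Measured value is growth inhibition of a yeast strain bearing a DNA repair alteration, referenced to vehicle-treated cells.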
# [17] = at 5.0 µM (retest, dose inferred, filed as 0.5)
# [18] = at 50.0 µM (retest, dose inferred, filed as 5.0)
smiles,measurement,setting,value
CCOC(=O)C1N=[N+](c2ccccc2)C(=O)/C1=C\n1c(=S)[nH]c2ccc([N+](=O)[O-])cc21 (stereo unspecified),growth inhibition,[1]; at 1.2 µM,0%
same,growth inhibition,[1]; at 3.7 µM,1%
same,growth inhibition,[1]; at 11.0 µM,2%
same,growth inhibition,[1]; at 33.0 µM,0%
same,growth inhibition,[1]; at 100.0 µM,9%
same,growth inhibition,[2]; at 1.2 µM,1%
same,growth inhibition,[2]; at 3.7 µM,3%
same,growth inhibition,[2]; at 11.0 µM,2%
same,growth inhibition,[2]; at 33.0 µM,3%
same,growth inhibition,[2]; at 100.0 µM,6%
same,growth inhibition,[3]; at 1.2 µM,0%
same,growth inhibition,[3]; at 3.7 µM,1%
same,growth inhibition,[3]; at 11.0 µM,4%
same,growth inhibition,[3]; at 33.0 µM,2%
same,growth inhibition,[3]; at 100.0 µM,6%
same,growth inhibition,[4]; at 1.2 µM,-1%
same,growth inhibition,[4]; at 3.7 µM,-1%
same,growth inhibition,[4]; at 11.0 µM,0%
same,growth inhibition,[4]; at 33.0 µM,-11%
same,growth inhibition,[4]; at 100.0 µM,5%
same,growth inhibition,[5]; at 1.2 µM,-6%
same,growth inhibition,[5]; at 3.7 µM,-14%
same,growth inhibition,[5]; [17],21%
same,growth inhibition,[5]; at 11.0 µM,-18%
same,growth inhibition,[5]; at 33.0 µM,3%
same,growth inhibition,[5]; [18],94% (active)
same,growth inhibition,[5]; at 50.0 µM,5.15%
same,growth inhibition,[5]; at 100.0 µM,7%
same,growth inhibition,[6]; at 1.2 µM,1%
same,growth inhibition,[6]; at 3.7 µM,1%
same,growth inhibition,[6]; [17],13%
same,growth inhibition,[6]; at 11.0 µM,2%
same,growth inhibition,[6]; at 33.0 µM,7%
same,growth inhibition,[6]; [18],96% (active)
same,growth inhibition,[6]; at 50.0 µM,17.2%
same,growth inhibition,[6]; at 100.0 µM,9%
same,growth inhibition,[7]; at 1.2 µM,0%
same,growth inhibition,[7]; at 3.7 µM,-2%
same,growth inhibition,[7]; at 11.0 µM,1%
same,growth inhibition,[7]; at 33.0 µM,2%
same,growth inhibition,[7]; at 100.0 µM,8%
same,growth inhibition,[8]; [17],-4%
same,growth inhibition,[8]; [18],63%
same,growth inhibition,[8]; at 50.0 µM,19.9%
same,growth inhibition,[9]; at 1.2 µM,1%
same,growth inhibition,[9]; at 3.7 µM,-1%
same,growth inhibition,[9]; at 11.0 µM,-1%
same,growth inhibition,[9]; at 33.0 µM,4%
same,growth inhibition,[9]; at 100.0 µM,3%
same,growth inhibition,[10]; [17],53%
same,growth inhibition,[10]; [18],95% (active)
same,growth inhibition,[10]; at 50.0 µM,47.9%
same,growth inhibition,[11]; at 1.2 µM,-7%
same,growth inhibition,[11]; at 3.7 µM,1%
same,growth inhibition,[11]; [17],97% (active)
same,growth inhibition,[11]; at 11.0 µM,1%
same,growth inhibition,[11]; at 33.0 µM,3%
same,growth inhibition,[11]; [18],99% (active)
same,growth inhibition,[11]; at 50.0 µM,20.8%
same,growth inhibition,[11]; at 100.0 µM,3%
same,growth inhibition,[12]; at 1.2 µM,0%
same,growth inhibition,[12]; at 3.7 µM,0%
same,growth inhibition,[12]; at 11.0 µM,-1%
same,growth inhibition,[12]; at 33.0 µM,1%
same,growth inhibition,[12]; at 100.0 µM,3%
same,growth inhibition,[13]; at 1.2 µM,0%
same,growth inhibition,[13]; at 3.7 µM,1%
same,growth inhibition,[13]; at 11.0 µM,2%
same,growth inhibition,[13]; at 33.0 µM,4%
same,growth inhibition,[13]; at 100.0 µM,8%
same,growth inhibition,[14]; at 1.2 µM,0%
same,growth inhibition,[14]; at 3.7 µM,1%
same,growth inhibition,[14]; at 11.0 µM,-9%
same,growth inhibition,[14]; at 33.0 µM,8%
same,growth inhibition,[14]; at 100.0 µM,16%
same,growth inhibition,[15]; [17],24%
same,growth inhibition,[15]; [18],94% (active)
same,growth inhibition,[15]; at 50.0 µM,5.05%
same,growth inhibition,[16]; at 1.2 µM,-2%
same,growth inhibition,[16]; at 3.7 µM,1%
same,growth inhibition,[16]; at 11.0 µM,3%
same,growth inhibition,[16]; at 33.0 µM,7%
same,growth inhibition,[16]; at 100.0 µM,15%
COC(=O)CCC(NC(=S)N/N=C(\C)c1ccccn1)C(=O)OC (stereo unspecified),growth inhibition,[1]; at 1.2 µM,-21%
same,growth inhibition,[1]; at 3.7 µM,-27%
same,growth inhibition,[1]; at 11.0 µM,1%
same,growth inhibition,[1]; at 33.0 µM,61%
same,growth inhibition,[1]; at 100.0 µM,90% (active)
same,growth inhibition,[2]; at 1.2 µM,-10%
same,growth inhibition,[2]; at 3.7 µM,-22%
same,growth inhibition,[2]; at 11.0 µM,2%
same,growth inhibition,[2]; at 33.0 µM,47%
same,growth inhibition,[2]; at 100.0 µM,85% (active)
same,growth inhibition,[3]; at 1.2 µM,6%
same,growth inhibition,[3]; at 3.7 µM,-5%
same,growth inhibition,[3]; at 11.0 µM,2%
same,growth inhibition,[3]; at 33.0 µM,18%
same,growth inhibition,[3]; at 100.0 µM,34%
same,growth inhibition,[4]; at 1.2 µM,14%
same,growth inhibition,[4]; at 3.7 µM,6%
same,growth inhibition,[4]; at 11.0 µM,28%
same,growth inhibition,[4]; at 33.0 µM,64%
same,growth inhibition,[4]; at 100.0 µM,91% (active)
same,growth inhibition,[5]; at 1.2 µM,8%
same,growth inhibition,[5]; at 3.7 µM,3%
same,growth inhibition,[5]; [17],34%
same,growth inhibition,[5]; at 11.0 µM,26%
same,growth inhibition,[5]; at 33.0 µM,72% (active)
same,growth inhibition,[5]; [18],79% (active)
same,growth inhibition,[5]; at 50.0 µM,77.5% (active)
same,growth inhibition,[5]; at 100.0 µM,93% (active)
same,growth inhibition,[6]; at 1.2 µM,-11%
same,growth inhibition,[6]; at 3.7 µM,-7%
same,growth inhibition,[6]; [17],9%
same,growth inhibition,[6]; at 11.0 µM,12%
same,growth inhibition,[6]; at 33.0 µM,57%
same,growth inhibition,[6]; [18],78% (active)
same,growth inhibition,[6]; at 50.0 µM,77.5% (active)
same,growth inhibition,[6]; at 100.0 µM,90% (active)
same,growth inhibition,[7]; at 1.2 µM,2%
same,growth inhibition,[7]; at 3.7 µM,-3%
same,growth inhibition,[7]; at 11.0 µM,21%
same,growth inhibition,[7]; at 33.0 µM,69%
same,growth inhibition,[7]; at 100.0 µM,92% (active)
same,growth inhibition,[8]; [17],7%
same,growth inhibition,[8]; [18],80% (active)
same,growth inhibition,[8]; at 50.0 µM,82.8% (active)
same,growth inhibition,[9]; at 1.2 µM,7%
same,growth inhibition,[9]; at 3.7 µM,2%
same,growth inhibition,[9]; at 11.0 µM,18%
same,growth inhibition,[9]; at 33.0 µM,62%
same,growth inhibition,[9]; at 100.0 µM,88% (active)
same,growth inhibition,[10]; [17],-5%
same,growth inhibition,[10]; [18],82% (active)
same,growth inhibition,[10]; at 50.0 µM,83% (active)
same,growth inhibition,[11]; at 1.2 µM,24%
same,growth inhibition,[11]; at 3.7 µM,28%
same,growth inhibition,[11]; [17],22%
same,growth inhibition,[11]; at 11.0 µM,32%
same,growth inhibition,[11]; at 33.0 µM,77% (active)
same,growth inhibition,[11]; [18],84% (active)
same,growth inhibition,[11]; at 50.0 µM,81.3% (active)
same,growth inhibition,[11]; at 100.0 µM,93% (active)
same,growth inhibition,[12]; at 1.2 µM,-37%
same,growth inhibition,[12]; at 3.7 µM,-29%
same,growth inhibition,[12]; at 11.0 µM,-3%
same,growth inhibition,[12]; at 33.0 µM,51%
same,growth inhibition,[12]; at 100.0 µM,87% (active)
same,growth inhibition,[13]; at 1.2 µM,20%
same,growth inhibition,[13]; at 3.7 µM,2%
same,growth inhibition,[13]; at 11.0 µM,23%
same,growth inhibition,[13]; at 33.0 µM,62%
same,growth inhibition,[13]; at 100.0 µM,92% (active)
same,growth inhibition,[14]; at 1.2 µM,-14%
same,growth inhibition,[14]; at 3.7 µM,-15%
same,growth inhibition,[14]; at 11.0 µM,20%
same,growth inhibition,[14]; at 33.0 µM,67%
same,growth inhibition,[14]; at 100.0 µM,92% (active)
same,growth inhibition,[15]; [17],-13%
same,growth inhibition,[15]; [18],79% (active)
same,growth inhibition,[15]; at 50.0 µM,75.5% (active)
same,growth inhibition,[16]; at 1.2 µM,-16%
same,growth inhibition,[16]; at 3.7 µM,-27%
same,growth inhibition,[16]; at 11.0 µM,10%
same,growth inhibition,[16]; at 33.0 µM,70% (active)
same,growth inhibition,[16]; at 100.0 µM,91% (active)
